Assay [1] is described as follows: Nuclear factor erythroid 2-related factor 2/antioxidant responsive element (Nrf2/ARE) small molecule agonists: qHTS cell viability counter screen in human keratinocytes (AID 1919968; active = well fitted curve in the direction sought with a large enough effect in the repeat runs; an effect the other way counts as inactive or inconclusive; note: nearly all actives have a fitted effect of over 55% in size; note: potency is the fitted concentration of half-maximal effect). In short, it runs like this:
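Cells of the KeratinoSens line were plated at 1,500 per well and left for 5 h before compound transfer from DMSO stocks. After a 23 h incubation (37 C, 5% CO2), CellTiter-Fluor was added. Signal was taken as fluorescence intensity 1 h later.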
(In general: qHTS replaces the single test concentration by a dilution series.)

Assay [2] in a line: Nuclear factor erythroid 2-related factor 2/antioxidant responsive element (Nrf2/ARE) small molecule agonists: luciferase reporter gene qHTS assay in human keratinocytes (AID 1919969). Note: nearly all actives have a fitted effect of over 35% in size. Note: potency is the fitted concentration of half-maximal effect. For orientation: A reporter such as luciferase makes a cellular process visible.
The target in assay [3] is Gonadotropin-releasing hormone receptor (Homo sapiens) (UniProt P30968). The experiment in a line: Human gonadotropin-releasing hormone receptor (GnRHR) small molecule agonists, calcium flux assay in GnRHR-HEK293 cells (AID 1920063). Note: nearly all actives have a fitted effect of over 35% in size. In short, it runs like this:
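Compounds dissolved in DMSO are pin-transferred onto dye-loaded GnRHR-HEK293 cells, which were seeded 18 h before at 37 C/5% CO2. Calcium signal is read as fluorescence intensity at 1 s intervals for 3 min.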
(In general: Calcium assays in cells follow changes in intracellular calcium, usually with a dye or a luminescent sensor.)

Assay [4] deals with KiSS-1 receptor (Homo sapiens) (UniProt Q969F8). The experiment in a line: Human kisspeptin (KISS1R) small molecule agonists, calcium flux assay in KISS1R-HEK293 cells (AID 1920064; active = well fitted curve in the direction sought with a large enough effect in the repeat runs; an effect the other way counts as inactive or inconclusive). In short, it runs like this: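 Cell line: HEK293, stable human KISS1R. Dye loading 1 h at 37 C after 18 h culture. Read: kinetic fluorescence, 480/540 nm, 3 min at 1 s intervals.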
Sequence of KiSS-1 receptor (Homo sapiens) (Q969F8 whole entry, looked up): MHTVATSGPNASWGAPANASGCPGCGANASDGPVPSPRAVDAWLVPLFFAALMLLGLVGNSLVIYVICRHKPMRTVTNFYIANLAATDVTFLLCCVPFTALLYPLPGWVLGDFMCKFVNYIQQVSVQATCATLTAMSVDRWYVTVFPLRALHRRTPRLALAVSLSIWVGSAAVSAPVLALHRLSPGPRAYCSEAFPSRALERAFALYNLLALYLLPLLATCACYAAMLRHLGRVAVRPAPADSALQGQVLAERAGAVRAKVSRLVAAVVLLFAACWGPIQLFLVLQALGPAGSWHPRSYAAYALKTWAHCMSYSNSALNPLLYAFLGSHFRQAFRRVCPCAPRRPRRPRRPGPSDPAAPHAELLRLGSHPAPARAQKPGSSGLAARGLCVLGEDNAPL
Assay [5] is described as follows: G protein-coupled receptor (GPCR) small molecule agonists, calcium flux assay: HEK293 wild type cell line counter screen (AID 1920065). In short, it runs like this:
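Tox21 10K compounds, 15 concentrations each in triplicate, pin-transferred in DMSO onto dye-loaded cells; kinetic read at 480/540 nm for 3 min, 1 s intervals.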

A short description of assay [6]: p53 small molecule agonists, cell-based qHTS assay with human liver microsomes: qHTS cell viability counter screen (AID 1963579). Note: nearly all actives have a fitted effect of over 45% in size. Note: potency is the fitted concentration of half-maximal effect. The gist of the method: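 Metabolically activated exposure: compounds, human liver microsomes and NADPH (0.5 mg/mL final apiece) were added to p53RE-bla cells seeded 5 h earlier, left 16 h at 37 C, and then assessed for viability by CellTiter-Glo luminescence.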

The nature of assay [7]: p53 small molecule agonists, cell-based qHTS assay with rat liver microsomes: qHTS cell viability counter screen (AID 1963580). Note: nearly all actives have a fitted effect of over 45% in size. Note: potency is the fitted concentration of half-maximal effect. The gist of the method:
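Rat liver microsome (0.5 mg/mL final) and NADPH (0.5 mg/mL final) co-incubation with compounds for 16 h at 37 C on HCT-116 p53RE-bla cells; cytotoxicity taken from intracellular ATP luminescence.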

Assay [8] in a line: p53 small molecule agonists, cell-based qHTS assay: qHTS cell viability counter screen (AID 1963581). Note: nearly all actives have a fitted effect of over 45% in size. Note: potency is the fitted concentration of half-maximal effect. In short, it runs like this: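 ATP content measured by luminescence in HCT-116 p53RE-bla cells treated 16 h at 37 C, same wells as the reporter screen.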
The target of assay [9] is 5-hydroxytryptamine receptor 2A (Homo sapiens) (UniProt P28223). The assay can be described thus: 5-hydroxytryptamine receptor 2A (HTR2A) small molecule antagonists, cell-based qHTS assay (AID 1963586). Note: nearly all actives have a fitted effect of over 45% in size. In short, it runs like this:
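CHO cells stably expressing human HTR2A were plated for 18 h at 37 C, then loaded with calcium dye for 1 h. Compounds were preincubated 5 min at room temperature before DOI (4 nM solution) was added. Kinetic fluorescence was read for 3 min.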

Assay [10] shares this target. The assay can be described thus: 5-hydroxytryptamine receptor 2A (HTR2A) small molecule agonists, cell-based qHTS assay (AID 1963587). Note: nearly all actives have a fitted effect of over 30% in size. Note: potency is the fitted concentration of half-maximal effect. The gist of the method: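 Kinetic calcium-flux fluorescence (2 min, 1 sec intervals) after compound addition in agonist mode. HTR2A-CHO cells were cultured 18 h, then dye-loaded 1 h at 37 C.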
Assay [11] addresses Muscarinic acetylcholine receptor M1 (Homo sapiens) (UniProt P11229). The assay can be described thus: Cholinergic receptor muscarinic 1 (CHRM1) small molecule antagonists, cell-based qHTS assay (AID 1963588). Note: nearly all actives have a fitted effect of over 40% in size. The gist of the method:
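Compounds were tested at 15 concentrations in three independent runs. Dye-loaded CHRM1-CHO cells were exposed 5 min at room temperature before stimulation by acetylcholine added at 50nM. Intracellular calcium was read kinetically on FDSS for 3 min.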

The target is the same in assay [12]. The assay can be described thus: Cholinergic receptor muscarinic 1 (CHRM1) small molecule agonists, cell-based qHTS assay (AID 1963589). Note: nearly all actives have a fitted effect of over 35% in size. The gist of the method:
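Homogeneous fluorescence calcium flux, agonist mode. Human M1-expressing CHO cells; compound dosed at 15 concentrations, three independent runs; signal sampled every 1 sec.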

In assay [13] the target is Beta-2 adrenergic receptor (Homo sapiens) (UniProt P07550). The assay can be described thus: Adrenergic beta2 receptor (ADRB2) small molecule agonists, cell-based qHTS assay (AID 1963593). Note: potency is the fitted concentration of half-maximal effect. The gist of the method:
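CHO cells stably over-expressing ADRB2 were plated overnight at 37C, then dosed with compounds plus a stimulation mix containing 100uM IBMX and 25uM Ro-20-1724 for 0.5hr at room temperature. cAMP was measured by HTRF competition, 1hr.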

The target in assay [14] is D(2) dopamine receptor (Homo sapiens) (UniProt P14416). The assay can be described thus: Dopamine D2 receptor (DRD2) small molecule agonists, cell-based qHTS assay (AID 1963594). Note: nearly all actives have a fitted effect of over 35% in size. In short, it runs like this: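 cAMP accumulation in DRD2-HEK293 cells measured by HTRF after 1 h detection; compounds added 10 min before NKH477 (200nM […]) forskolin-analogue stimulation, 30 min at room temperature, with Ro20-1724 present at 0.1 mM final.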
Sequence of D(2) dopamine receptor (Homo sapiens) (P14416 whole entry, looked up): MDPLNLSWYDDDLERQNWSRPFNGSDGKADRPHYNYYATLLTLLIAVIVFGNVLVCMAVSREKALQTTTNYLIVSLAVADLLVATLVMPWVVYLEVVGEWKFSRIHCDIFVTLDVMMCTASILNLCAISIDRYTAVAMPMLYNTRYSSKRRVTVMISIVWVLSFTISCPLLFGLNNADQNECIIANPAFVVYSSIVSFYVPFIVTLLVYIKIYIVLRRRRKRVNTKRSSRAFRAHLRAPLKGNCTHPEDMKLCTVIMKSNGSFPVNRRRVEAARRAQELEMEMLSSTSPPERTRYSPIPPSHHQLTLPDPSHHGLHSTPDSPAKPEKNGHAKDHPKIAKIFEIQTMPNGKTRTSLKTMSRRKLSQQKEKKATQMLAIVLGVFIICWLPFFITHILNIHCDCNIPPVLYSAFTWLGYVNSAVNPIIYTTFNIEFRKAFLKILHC

Assay [15] has the same target. The experiment in a line: Dopamine D2 receptor (DRD2) small molecule antagonists, cell-based qHTS assay (AID 1963595; active = well fitted inhibition curve with a large enough effect in the signal ratio in the repeat runs, with a control signal flat; the % refers to the signal ratio; note: potency is the fitted concentration of half-maximal effect). In short, it runs like this: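 Antagonist mode in DRD2-HEK293 cells: after compound addition with 0.1 mM Ro20-1724, cells received quinpirole (12 nM) and NKH477 (200 nM) for 30 min at room temperature; HTRF cAMP read after 1 h detection.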
A short description of assay [16]: cAMP Responsive Elements (CRE) small molecule agonists, cell-based qHTS assay (AID 1963590). The gist of the method: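 HEK 293T cells stably bearing CRE-bla were plated at 2,000 cells per well and rested 18 h. Compounds, positive controls or DMSO were added for 3 h at 37 C. LiveBLAzer B/G substrate was then loaded for 2 h at room temperature.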
A short description of assay [17]: cAMP Responsive Elements (CRE) small molecule antagonists, cell-based qHTS assay (AID 1963591; active = well fitted inhibition curve with a large enough effect in the signal ratio in the repeat runs, not every such curve was filed as active; the % refers to the signal ratio). In short, it runs like this:
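First, CRE-bla HEK293T cells settled 18 h at 37 C. Next, compound and 0.25 uM final NKH477 were applied for 3 h. Last, LiveBLAzer B/G substrate was loaded for 2 h at room temperature.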

Assay [18] deals with Beta-2 adrenergic receptor (Homo sapiens) (UniProt P07550). The experiment in a line: Adrenergic beta2 receptor (ADRB2) small molecule antagonists, cell-based qHTS assay (AID 1963592). Note: series mostly up to about 92 µM; nearly all actives have a fitted effect of over 50% in size. The gist of the method:
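Assay format: CHO-ADRB2 cells, 18-20hr seeding at 37C/5% CO2, then compound plus 1nM isoproterenol agonist mix for 0.5hr RT. Homogeneous time-resolved fluorescence cAMP detection after 1hr, expressed as 665/615 nm ratio.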

Records with an inconclusive call do not appear. Activity calls are given as the source filed them. Unless noted, calls come from the whole dose curve.

Sequence of 5-hydroxytryptamine receptor 2A (Homo sapiens) (P28223 whole entry, looked up): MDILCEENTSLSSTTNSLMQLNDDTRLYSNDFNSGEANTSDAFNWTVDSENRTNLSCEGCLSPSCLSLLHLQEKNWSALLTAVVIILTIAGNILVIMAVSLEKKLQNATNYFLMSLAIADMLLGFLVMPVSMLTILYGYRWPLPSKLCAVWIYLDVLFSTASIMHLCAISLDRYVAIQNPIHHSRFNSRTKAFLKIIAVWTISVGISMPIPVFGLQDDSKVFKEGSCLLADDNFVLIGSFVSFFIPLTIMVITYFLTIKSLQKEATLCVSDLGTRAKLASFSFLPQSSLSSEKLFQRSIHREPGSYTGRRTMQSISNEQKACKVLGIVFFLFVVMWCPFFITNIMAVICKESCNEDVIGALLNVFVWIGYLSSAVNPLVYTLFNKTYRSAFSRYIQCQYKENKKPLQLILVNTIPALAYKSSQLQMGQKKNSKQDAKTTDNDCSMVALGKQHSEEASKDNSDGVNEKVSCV
Sequence of Gonadotropin-releasing hormone receptor (Homo sapiens) (P30968 whole entry, looked up): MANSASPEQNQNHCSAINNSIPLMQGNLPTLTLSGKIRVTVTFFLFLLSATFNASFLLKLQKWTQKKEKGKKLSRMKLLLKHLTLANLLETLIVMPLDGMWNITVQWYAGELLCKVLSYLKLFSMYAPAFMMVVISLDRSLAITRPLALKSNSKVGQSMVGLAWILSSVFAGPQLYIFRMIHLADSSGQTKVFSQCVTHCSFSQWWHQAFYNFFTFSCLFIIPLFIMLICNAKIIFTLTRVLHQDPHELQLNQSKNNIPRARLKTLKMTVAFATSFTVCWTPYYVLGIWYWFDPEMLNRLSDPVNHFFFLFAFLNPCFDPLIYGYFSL
Sequence of Beta-2 adrenergic receptor (Homo sapiens) (P07550 whole entry, looked up): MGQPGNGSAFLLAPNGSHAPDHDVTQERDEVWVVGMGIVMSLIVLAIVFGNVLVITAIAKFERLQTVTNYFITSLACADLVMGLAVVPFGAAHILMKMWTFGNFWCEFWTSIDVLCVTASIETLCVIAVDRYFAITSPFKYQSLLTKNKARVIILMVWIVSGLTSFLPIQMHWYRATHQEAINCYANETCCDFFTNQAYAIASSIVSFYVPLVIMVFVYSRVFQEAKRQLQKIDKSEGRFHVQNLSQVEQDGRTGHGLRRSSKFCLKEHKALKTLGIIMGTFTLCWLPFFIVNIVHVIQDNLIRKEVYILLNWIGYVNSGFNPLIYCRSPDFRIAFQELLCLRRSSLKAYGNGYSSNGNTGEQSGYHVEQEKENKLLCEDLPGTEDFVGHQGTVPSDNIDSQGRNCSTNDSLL
Sequence of Muscarinic acetylcholine receptor M1 (Homo sapiens) (P11229 whole entry, looked up): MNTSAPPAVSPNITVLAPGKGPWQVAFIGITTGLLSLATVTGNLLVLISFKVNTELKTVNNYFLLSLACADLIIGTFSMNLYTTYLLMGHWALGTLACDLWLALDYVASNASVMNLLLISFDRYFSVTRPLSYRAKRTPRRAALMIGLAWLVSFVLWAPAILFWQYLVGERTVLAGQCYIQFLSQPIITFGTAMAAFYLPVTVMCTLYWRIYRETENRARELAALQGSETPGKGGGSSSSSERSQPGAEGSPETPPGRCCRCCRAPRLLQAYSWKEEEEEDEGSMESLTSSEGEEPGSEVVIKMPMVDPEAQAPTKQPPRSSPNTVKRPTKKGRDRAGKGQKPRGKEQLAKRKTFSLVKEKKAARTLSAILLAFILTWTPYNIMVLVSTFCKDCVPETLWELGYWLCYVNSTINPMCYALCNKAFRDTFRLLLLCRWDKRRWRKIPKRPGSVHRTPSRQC

With `c1cc[c]([Bi]([c]2ccccc2)[c]2ccccc2)cc1`, the Potency entry in assay [1], in [3], in assay [4], in [5], in [6] and in [7] was “inactive” throughout. The Potency result in [8], in [9], in assay [10], in [11], in assay [12] and in [14] was “inactive” each time. For the same compound, the values for the Potency in [2], in [13] and in assay [15] were 4.86 µM (active), 1.72 µM (active) and 9.69 µM (active), respectively.

Consider `CN(C)c1ccncc1`, for which the Potency entry in assay [1], in [2], in assay [3], in [4], in [5] and in assay [6] was “inactive” each time. The Potency result in [7], in assay [8], in assay [9], in assay [10], in [12] and in [16] was “inactive” throughout. Further, the Potency result in assay [17], in assay [18], in assay [14] and in [15] was “inactive” throughout.

`CCCCCC/C=C/C=O`: the Potency entry in assay [1], in assay [2], in assay [3], in assay [4], in assay [5] and in assay [6] was “inactive” each time. Besides, the Potency result in assay [7], in assay [8], in assay [9], in assay [10], in assay [11] and in [12] was “inactive” throughout. Moreover, the Potency entry in [18], in assay [13], in assay [14] and in [15] was “inactive” throughout.

`O=C1CCCCCCCCCCCC(=O)OCCO1`: the Potency result in assay [1], in assay [2], in assay [3], in [4], in assay [5] and in assay [6] was “inactive” throughout. The Potency result in [7], in assay [8], in assay [9], in assay [11], in [12] and in [18] was “inactive” in each case. The Potency entry in assay [13], in assay [14] and in assay [15] was “inactive” throughout. Besides, the Potency in assay [10] is 5.49 µM (active).

In the case of `COC(=O)CSc1cc(N=c2sc(=O)n3n2CCCC3)c(F)cc1Cl`, the Potency result in assay [1], in assay [2], in assay [3], in assay [4], in [5] and in [6] was “inactive” each time. Also, the Potency entry in [7], in [8], in [9], in [10], in assay [11] and in assay [12] was “inactive” each time. Besides, the Potency result in [18] and in [15] was “inactive” in each case.

`Oc1cc2ccccc2c2ccccc12`: the Potency was 13.7 µM (active) in [1]; 10.2 µM (active) in assay [6]; 6.46 µM (active) in [7]; 10.2 µM (active) in [8]; 30.6 µM (active) in assay [15]. In addition, the Potency entry in [2], in assay [3], in [4], in assay [5], in assay [9] and in [10] was “inactive” throughout. For the same compound, the Potency result in assay [11] and in [18] was “inactive” each time.

For the compound `O=C(O)c1c(Cl)ccc(Cl)c1Cl`, the Potency entry in assay [1], in assay [2], in assay [3], in assay [4], in assay [5] and in assay [6] was “inactive” throughout. Besides, the Potency entry in assay [7], in assay [8], in [9], in assay [10], in assay [11] and in [16] was “inactive” throughout. Also, the Potency result in assay [17], in [18], in [13], in assay [14] and in [15] was “inactive” throughout.

Take `CCCCN1C[C@H](O)[C@@H](O)[C@H](O)[C@H]1CO`: the Potency entry in [1], in assay [2], in assay [3], in assay [4], in assay [5] and in assay [6] was “inactive” throughout. Besides, the Potency result in assay [7], in [8], in assay [9], in assay [10], in [11] and in assay [17] was “inactive” in each case. For the same compound, the Potency result in assay [18], in [13], in assay [14] and in assay [15] was “inactive” each time.

Values taken from PubChem BioAssay (Tox21).
